The campaign covered roughly 330,000 compounds. About 1,700 (0.52%) were called active. What follows is part of a selection rich in actives, with near analogues and random picks from the rest. Values without a mark were called inactive. Rule as the data show it: active = inhibition above about 50%; inactive = the rest.

The assay can be described thus: lowers stimulated NF-kB reporter luminescence – cell-based, uHTS, TCR NF-kB activation inhibitor project, primary screen (AID 435003). The note with it: Jurkat, PMA/ionomycin-induced NF-kB luciferase reporter, at 4 µM, active compounds read high.
As for `CC(=O)Nc1nonc1-c1nc2ccccc2n1Cc1ccccn1`, the inhibition (as a rule, the change of the read-out against control, counted positive when it falls) is -4.81%.
Under `CN(NC(=O)c1ccccc1F)c1nc(C(F)(F)F)nc2ccccc12` stands 35.5%; under `COc1cc2c(cc1OC)CN(C(=O)c1cc(=O)c3ccccc3o1)CC2`, 50.7% (active).
Next, `C[C@H](NC(=O)c1ccccc1Cl)C(=O)OCCOc1cccc(Cl)c1`: -1.51%; `O=S(=O)(NCCc1ccc(F)cc1)c1cccc2cccnc12`: 2.69%.
Next, `COc1ccccc1CCNC(=O)C(=O)NCCC1CCCCN1S(=O)(=O)c1cccs1` (stereo not drawn): 11.1%; `CCOc1ccccc1NC(=O)Cn1nnc(C(=O)NCc2cccs2)c1N`: 65.8% (active).
As to `O=C1C=C(c2ccc(Cl)cc2)C(=O)N1Nc1ccccc1`, the inhibition was 13.6%.
Under `CCc1sc(C(=O)N2CCN(CC(=O)Nc3cccc(F)c3)CC2)cc1C` stands -11.7%; under `O=C(O)/C=C/C(=O)NNc1ccc([N+](=O)[O-])cc1`, 9.38%.
Under `COc1ccccc1-n1nnnc1SCC(=O)NC(=O)Cc1ccccc1` stands 4.18%; under `O=C(CN1C(=O)c2ccccc2S1(=O)=O)NC1CCCCC1`, -1.51%; under `CCn1c(/C=C/c2ccc([N+](=O)[O-])o2)nc2ccccc2c1=O`, 54.7% (active).
Next, `CC(N)C12CC3CC(CC(O)(C3)C1)C2` (stereo not drawn): 6.68%.
`CC(C)Cc1cc(C(=O)Nc2cc(Br)ccc2O)no1`: the inhibition is -28.3%.
For `COc1ccc(NC(=O)CN2C(=O)COc3ccc(S(=O)(=O)N4CCOCC4)cc32)c(OC)c1`, the inhibition is 0.923%.
For `COC(=O)Cn1cnc2scc(-c3ccc(C)c(C)c3)c2c1=O`, the inhibition is 11.8%.
Under `CSc1ccc(S(=O)(=O)Nc2cccc(F)c2)cc1` stands -8.25%; under `O=c1oc2ccccc2cc1-c1cn(-c2ccccc2)c(=S)[nH]1`, 85.2% (active).
Next, `O=C(CS(=O)(=O)Cc1ccccc1)Nc1cccnc1`: 7.62%; `COc1ccc(/C=N/NC(=O)C(C)N(c2ccc(OC)cc2)S(C)(=O)=O)cc1` (stereo not drawn): 13.9%.
Under `CC(=O)NC(=S)Nc1ccc(NC(=S)NC(=O)c2ccc([N+](=O)[O-])cc2)cc1` stands 14.2%.
Take `CC1CN(C2CCN(C(=O)COc3ccccc3)CC2)CC(C)O1` (stereo not drawn): the inhibition was -5.33%.
Next, `COc1ccc(NC(=O)C/C(C)=N/NC(=O)c2cnccn2)cc1Cl`: -12.8%; `CS(=O)(=O)N1CCN(C(=O)c2cc3ccccc3oc2=O)CC1`: 2.45%; `CC(C)(C)NS(=O)(=O)CC12CCC(CC1=O)C2(C)C` (stereo not drawn): -14%.
Next, `COc1ccc(NC(=O)/C(Cl)=C(/Cl)S(=O)Cc2ccc(C)cc2)cn1` (stereo not drawn): 91.6% (active); `O=C(O)c1cc2c(cc1NC(=O)c1c(F)cccc1Cl)OCCCO2`: 17.5%.
Next, `O=C1Oc2ccccc2C(=O)/C1=C/c1ccccc1O`: 8.95%.
Turning to `Cc1ccc(-n2c(=O)cc(N3CCN(Cc4ccccc4)CC3)[nH]c2=O)cc1`, the inhibition is 1.04%.
Next, `N/C(=N\OC(=O)N1c2ccccc2Sc2ccccc21)c1ccc(Br)cc1`: 77% (active); `Cc1cc(C(=O)COc2ccc(Br)cc2F)c(C)n1C1CC1`: -9.16%.
Under `COc1cc(CC(=O)Nc2nc(-c3ccc(F)c(F)c3)cs2)cc(OC)c1OC` stands 49.7%; under `COCCNC(=O)c1ccc(Cn2c(SCC(=O)NCC3CCCO3)nc3ccc(Br)cc3c2=O)cc1` (stereo not drawn), 23.7%; under `COCCn1cnc2c1c(=O)n(Cc1ccc(Br)cc1)c(=O)n2Cc1ccccc1`, 11%.
Under `CC1(C)CC(N2CCN(C(c3ccccc3)c3ccccc3)CC2)=CC(=[N+]2CCCCC2)C1` stands 83.2% (active).
Take `COC(=O)C1=NN(c2ccccc2)C2C(=O)N(c3ccccc3OC)C(=O)C12` (stereo not drawn): the inhibition is 25.7%.
Under `CCOc1ccc2[nH]c3nc(SCC(=O)NC4CCCC4)nnc3c2c1` stands 59% (active); under `Cc1ccc2[nH]c(=O)c(CC(=O)O)c(-c3ccccc3)c2c1`, -0.374%.
Next, `CCCC(C(=O)NC1CCCC1)N(C(=O)Cn1nnc(-c2ccc(C)o2)n1)c1cccc(O)c1` (stereo not drawn): 7.15%.
Next, `Oc1ccc(/C=N/Nc2ccc(C(F)(F)F)cn2)cc1O`: 59.5% (active); `COc1ccc2c(CC(=O)N3CCc4cc(OC)c(OC)cc4C3)coc2c1`: 15.9%.
On to `O=C(CSc1ncnc2scc(-c3ccccc3)c12)NCc1ccc2c(c1)OCO2`, for which the inhibition was 1.29%.
Under `COCc1cc(C)nc(Nc2cc(C)ccc2C)c1C#N` stands 6.05%; under `COc1ccccc1-n1nnnc1S(=O)(=O)Cc1ccc(Cl)cc1`, 55.8% (active).
In the case of `CCC(C)c1ccc(NC(=S)NCc2ccccn2)cc1` (stereo not drawn), the inhibition was -14.5%.
Next, `O=C(Nc1ccc(Br)cc1F)C1CC(=O)N(C2CCCCC2)C1` (stereo not drawn): -3.7%.
Under `CCOc1ccccc1-c1nc(CN2CCC(C(=O)N3CCOCC3)CC2)c(C)o1` stands 1.89%; under `CC(=O)N1CSCC1C(=O)O` (stereo not drawn), -5.84%.
Under `C=CCn1c(SCc2c(C)noc2C)nc2sc3c(c2c1=O)CCC(C)C3` (stereo not drawn) stands 69.9% (active); under `O=C1c2ccccc2C(Nc2ccc3c(c2)OCCO3)N1Cc1ccco1` (stereo not drawn), 4.45%; under `C/C(=N\NC(=O)c1ccoc1C)c1ccccc1O`, -29.9%.
Take `Cc1ccc(S(=O)(=O)Nc2ccc3ncccc3c2)cc1`: the inhibition is 16.8%.
Under `Cc1cccc(OCC(=O)NC2CC(C)(C)NC(C)(C)C2)c1` stands 23.8%; under `CCCNC(=O)OC[C@H]1O[C@H](CCO/N=C/[C@@H](NS(=O)(=O)c2ccc(C)cc2)[C@H](C)/C=C/CC(=O)OC)C=C[C@@H]1Oc1ccc(OC)cc1`, 8.93%; under `O=C1CC(N2CCN(C(c3ccccc3)c3ccccc3)CC2)C(=O)N1` (stereo not drawn), 4.97%.
Next, `COc1ccc(C(=O)/C=C/Nc2ccccn2)cc1`: 50.4% (active); `COC(=O)C1C(=O)c2c([nH]c(C(=O)OCCSC)c2C)CC1C` (stereo not drawn): -39.9%; `O=C(CSc1ncnc2c1oc1ccccc12)NC1CCCC1`: -16.7%.
Under `Cn1c(-c2ccc(C(F)(F)F)cc2)cc2onc(-c3ccccc3)c2c1=O` stands -242%; under `COc1ccc(Br)cc1S(=O)(=O)N1CCN=C1C`, -11.9%.
In the case of `Cc1cccc(NC(=O)c2cc(S(=O)(=O)N3CCC4(CC3)OCCO4)ccc2F)c1`, the inhibition is 4.99%.
Next, `O=C(NCc1ccc2c(c1)OCO2)c1cc([N+](=O)[O-])ccc1N1CCOCC1`: 60.2% (active); `COc1cc(NS(=O)(=O)c2ccc(NC(=O)c3ccc([N+](=O)[O-])cc3)cc2)ncn1`: 14.9%.
Under `COc1ccc(CCNC(=O)c2cnc(Cl)c(Cl)c2)cc1` stands -35.5%.
Regarding `Cc1ccc(S(=O)(=O)N/N=C(\c2ccccc2)C2CC2)cc1`, the inhibition was -1.73%.
For the compound `CCc1nc(Nc2ccc(NC(C)=O)cc2)c2oc3ccccc3c2n1`, the inhibition was -24.7%.
Under `Cc1ccc(-n2ncc3c2CCCC3NC(=O)c2cnccn2)cc1C` (stereo not drawn) stands -3.8%; under `Cc1ccc(S(=O)(=O)N2CCN(C(=O)Cc3sc(C)nc3-c3ccc(F)cc3)CC2)c(C)c1`, 0.534%.
Next, `COc1ccc(CC(=O)Nc2nc(-c3ccc(F)c(F)c3)cs2)cc1OC`: 55.3% (active); `COc1ccc(C(=O)COC(=O)C(O)c2ccccc2)c(OC)c1` (stereo not drawn): 0.0915%; `COc1ccccc1NS(=O)(=O)c1ccc(C(=O)N2CCN(c3ccccc3O)CC2)cc1`: -3.42%.
Regarding `Cc1ccc(-n2c(C)cc(/C=N/Nc3ccc([N+](=O)[O-])cn3)c2C)c(C)c1`, the inhibition is 15.1%.
Under `COc1ccc(NC(=O)c2nc(-n3nc(C)cc3C)ccc2Cl)cc1Cl` stands -8.27%.
Next, `CSc1nc(N(C)NC(=O)c2cccc(C)c2)c2ccccc2n1`: 57.7% (active); `CC1(C)CN(c2ccc(-c3ccnc4ncnn34)cc2)C1=O`: -3.78%.
Turning to `Cc1ccc(-n2ncc3c2CC(C)(C)CC3NC(=O)Cc2c(C)noc2C)cc1` (stereo not drawn), the inhibition was 50.6% (active).
`Cc1ccc(C(=O)OCC(=O)Nc2ccc(Cl)cn2)cc1S(=O)(=O)N1CCOCC1`: the inhibition was 3.39%.
Turning to `COc1ccc(C(=O)NC2CCCc3c2cnn3-c2cccc(C)c2C)c(OC)n1` (stereo not drawn), the inhibition was 29.1%.
Next, `Cc1cc(C)n(-c2ccc(C(=O)O)cc2[N+](=O)[O-])n1`: -2.8%; `CCCOc1ccccc1C1CC(=O)Nc2cc3c(cc21)OCO3` (stereo not drawn): 58.3% (active).
For the compound `CC1Cc2cc(/C(O)=C3\C(=O)C(=O)N(Cc4cccnc4)C3c3ccccc3F)ccc2O1` (stereo not drawn), the inhibition is -14.7%.
Next, `COc1ccc(C(=O)N2CCN(c3ccc(C(C)=O)cc3F)CC2)cc1S(=O)(=O)NC1CC1`: -20.9%.
Next, `COCCOC(=O)c1[nH]c2c(c1C)C(=O)CC(c1ccc(OC)cc1)C2` (stereo not drawn): -19.4%; `COc1ccc(C(C)=O)cc1CSc1nc2nc(C)cc(C)n2n1`: 5.26%; `Cc1c(NC(=O)Nc2ccccc2Cl)sc(=S)n1C`: 10.9%.
Under `COc1ccc2[nH]c3nc(SCC(=O)NC4CC4)nnc3c2c1` stands -17.7%; under `CCOC(=O)c1cccc(NC(=O)C2CCN(c3ncnc4c3nc3n4CCCCC3)CC2)c1`, 12.1%.
